For some of these results: Measured potencies and affinities stand elsewhere.

Here are results for eight compounds from ChEMBL document CHEMBL3988442, “University of Dundee, Small-Polar-MMV Screening Library” (2021).

Holding throughout (design): scale not given: direction of the effect not stated beside the values
Test [1] addresses Protein translocase subunit SecA (Escherichia coli (strain K12)) (UniProt P10408). The experiment in a line: Assay to Identify E. coli SecA ATPase Inhibitors. The format is functional. The following applies: 30 µM.
The target of test [2] is T1, Ubiquitin-activating enzyme e1, putative (Leishmania donovani (strain BPK282A1)) (UniProt E9BSI1).
T1 sequence (whole entry): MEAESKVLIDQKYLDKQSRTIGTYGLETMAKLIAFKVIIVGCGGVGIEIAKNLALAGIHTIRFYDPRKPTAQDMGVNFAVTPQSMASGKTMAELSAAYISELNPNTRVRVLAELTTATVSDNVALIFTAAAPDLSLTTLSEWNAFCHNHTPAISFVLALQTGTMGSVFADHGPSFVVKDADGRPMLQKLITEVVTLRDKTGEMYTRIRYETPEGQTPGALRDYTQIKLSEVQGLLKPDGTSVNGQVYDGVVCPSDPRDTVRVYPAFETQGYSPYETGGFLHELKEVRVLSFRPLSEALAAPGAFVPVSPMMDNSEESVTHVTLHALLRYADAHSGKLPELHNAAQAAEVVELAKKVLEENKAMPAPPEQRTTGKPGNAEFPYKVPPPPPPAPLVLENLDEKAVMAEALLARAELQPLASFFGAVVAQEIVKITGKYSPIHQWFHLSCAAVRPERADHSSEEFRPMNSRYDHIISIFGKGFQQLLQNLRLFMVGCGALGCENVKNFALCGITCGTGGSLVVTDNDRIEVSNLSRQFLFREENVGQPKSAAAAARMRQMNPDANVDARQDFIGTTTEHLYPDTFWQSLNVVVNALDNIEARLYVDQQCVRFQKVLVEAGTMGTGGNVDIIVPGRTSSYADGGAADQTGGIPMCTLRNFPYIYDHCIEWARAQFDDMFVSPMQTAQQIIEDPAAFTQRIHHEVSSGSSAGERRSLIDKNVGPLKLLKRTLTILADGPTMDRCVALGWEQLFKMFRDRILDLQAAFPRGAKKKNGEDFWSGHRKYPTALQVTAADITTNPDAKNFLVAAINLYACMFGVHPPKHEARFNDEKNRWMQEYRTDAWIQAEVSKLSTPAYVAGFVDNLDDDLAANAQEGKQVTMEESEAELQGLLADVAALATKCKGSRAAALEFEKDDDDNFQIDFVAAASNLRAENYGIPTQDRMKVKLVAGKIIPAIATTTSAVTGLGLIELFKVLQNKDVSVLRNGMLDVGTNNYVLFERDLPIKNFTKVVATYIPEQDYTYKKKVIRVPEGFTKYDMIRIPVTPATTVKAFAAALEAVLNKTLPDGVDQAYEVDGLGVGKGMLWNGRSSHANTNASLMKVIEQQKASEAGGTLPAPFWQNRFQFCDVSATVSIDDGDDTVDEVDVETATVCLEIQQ
The experiment in a line: Leishmania donovani Ubiquitin Activating Enzyme (LdE1). The format is functional. The following applies: 30 µM.

Test [3] deals with AMP-activated protein kinase, AMPK (Homo sapiens) (UniProt P54646+O43741+P54619+Q9UGJ0+Q9Y478+Q13131+Q9UGI9). The test is described as follows: AMP-dependent Kinase enzyme assay. An in vitro enzyme assay that detects ADP turnover that is directly proportional to AMPK activity. This uses naive AMPK that is activated during the assay with MK-8722. The format is functional. The following applies: 30 µM.

Test [4] concerns the target Sialic acid-binding Ig-like lectin 9 (Homo sapiens) (UniProt Q9Y336). The test is described as follows: Hs-Siglec9 ALPHAscreen SOP 20170721. The following applies: 10 µM. (Alpha assays give light when donor and acceptor beads are brought close together.)
A further test relates to Trypanosoma cruzi. The test is described as follows: Trypanosoma cruzi phosphomannomutase and mannose-1-phosphate guanylyltransferase assay. It counts as functional. The following applies: 10 µM.
The target of test [5] is T2, Arginase-2, mitochondrial (Homo sapiens) (UniProt P78540).
T2 sequence (whole entry): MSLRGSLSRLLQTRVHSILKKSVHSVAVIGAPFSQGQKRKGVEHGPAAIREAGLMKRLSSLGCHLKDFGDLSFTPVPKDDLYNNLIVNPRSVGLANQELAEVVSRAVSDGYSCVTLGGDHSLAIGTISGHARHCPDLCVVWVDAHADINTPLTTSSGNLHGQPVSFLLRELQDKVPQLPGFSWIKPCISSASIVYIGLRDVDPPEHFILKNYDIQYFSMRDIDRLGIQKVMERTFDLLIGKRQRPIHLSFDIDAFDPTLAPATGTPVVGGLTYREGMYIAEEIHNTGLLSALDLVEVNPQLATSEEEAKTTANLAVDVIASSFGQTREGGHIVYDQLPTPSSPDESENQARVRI
The test is described as follows: in vitro enzyme assay to detect the production of urea directly proportional to the activity of Arginase II. Further: in the data most compounds retested in dose-response had high values. The format is functional. The following applies: 33.3 µM.

Test [6] concerns the target T3, Proteasome subunit beta (Trypanosoma cruzi) (UniProt O96673).
T3 sequence (whole entry): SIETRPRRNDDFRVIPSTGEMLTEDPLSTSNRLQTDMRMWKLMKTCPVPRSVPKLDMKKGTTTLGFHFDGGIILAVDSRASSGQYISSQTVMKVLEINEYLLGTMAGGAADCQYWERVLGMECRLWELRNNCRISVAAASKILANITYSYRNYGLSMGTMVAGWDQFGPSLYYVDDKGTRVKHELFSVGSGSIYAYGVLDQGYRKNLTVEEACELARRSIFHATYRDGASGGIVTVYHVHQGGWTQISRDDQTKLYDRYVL
The experiment in a line: Trypanosoma cruzi proteasome chymotrypsin-like activity (TcProtChymo) assay. Further: in the data most compounds retested in dose-response had high values. It counts as functional. The following applies: 9.37 µM.

For a further test, the species on record is Homo sapiens. The test is described as follows: To identify inhibition of the IFN signalling (Jak-Stat) pathway via expression of an eGFP reporter gene under the control of an IFN-stimulated response element (ISRE) containing MxA promoter. The format is functional. The following applies: 30 µM. (In a reporter assay the amount or activity of a reporter protein is the signal.)

Test [7] has as its target T4, Tyrosyl-tRNA synthetase, putative (Trypanosoma cruzi (strain CL Brener)) (UniProt Q4DSP6).
T4 sequence (whole entry): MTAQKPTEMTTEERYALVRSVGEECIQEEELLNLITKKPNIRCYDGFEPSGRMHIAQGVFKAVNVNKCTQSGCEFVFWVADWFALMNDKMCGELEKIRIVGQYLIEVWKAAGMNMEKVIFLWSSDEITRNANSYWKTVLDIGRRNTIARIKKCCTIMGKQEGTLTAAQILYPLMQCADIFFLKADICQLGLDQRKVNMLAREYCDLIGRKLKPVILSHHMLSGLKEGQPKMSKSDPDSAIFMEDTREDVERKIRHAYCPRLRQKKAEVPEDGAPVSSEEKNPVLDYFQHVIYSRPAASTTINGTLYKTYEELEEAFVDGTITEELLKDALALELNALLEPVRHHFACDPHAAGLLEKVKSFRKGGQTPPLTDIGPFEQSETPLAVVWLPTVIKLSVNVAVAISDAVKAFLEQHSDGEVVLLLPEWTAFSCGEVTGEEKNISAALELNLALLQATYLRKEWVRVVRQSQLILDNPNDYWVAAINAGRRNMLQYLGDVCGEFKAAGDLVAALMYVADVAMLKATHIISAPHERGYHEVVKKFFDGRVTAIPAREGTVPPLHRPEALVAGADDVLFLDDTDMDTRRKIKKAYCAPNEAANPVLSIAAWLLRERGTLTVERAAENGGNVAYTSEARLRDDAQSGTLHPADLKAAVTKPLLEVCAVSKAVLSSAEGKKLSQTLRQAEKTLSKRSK
The experiment in a line: Trypanosoma cruzi tyrosyl tRNA synthetase (TcYRS) _High Tyrosine SOP. Further: in the data most compounds retested in dose-response had high values. It counts as functional. The following applies: 30 µM.

Test [8] concerns the target T4, Tyrosyl-tRNA synthetase, putative (Trypanosoma cruzi (strain CL Brener)). The experiment in a line: Trypanosoma cruzi tyrosyl tRNA synthetase (TcYRS) SOP. It counts as functional. The following applies: 30 µM.
Test [9] addresses Chromo domain-containing protein 1 (Saccharomyces cerevisiae (strain ATCC 204508 / S288c) (Baker's yeast)) (UniProt P32657). The experiment in a line: ScCHD-1 Enzyme Inhibition Assay. Further: in the data most compounds retested in dose-response had high values. It counts as functional. The following applies: 30 µM.

Sequence of Chromo domain-containing protein 1 (Saccharomyces cerevisiae (strain ATCC 204508 / S288c) (Baker's yeast)) (P32657 whole entry, the tested form may be a part): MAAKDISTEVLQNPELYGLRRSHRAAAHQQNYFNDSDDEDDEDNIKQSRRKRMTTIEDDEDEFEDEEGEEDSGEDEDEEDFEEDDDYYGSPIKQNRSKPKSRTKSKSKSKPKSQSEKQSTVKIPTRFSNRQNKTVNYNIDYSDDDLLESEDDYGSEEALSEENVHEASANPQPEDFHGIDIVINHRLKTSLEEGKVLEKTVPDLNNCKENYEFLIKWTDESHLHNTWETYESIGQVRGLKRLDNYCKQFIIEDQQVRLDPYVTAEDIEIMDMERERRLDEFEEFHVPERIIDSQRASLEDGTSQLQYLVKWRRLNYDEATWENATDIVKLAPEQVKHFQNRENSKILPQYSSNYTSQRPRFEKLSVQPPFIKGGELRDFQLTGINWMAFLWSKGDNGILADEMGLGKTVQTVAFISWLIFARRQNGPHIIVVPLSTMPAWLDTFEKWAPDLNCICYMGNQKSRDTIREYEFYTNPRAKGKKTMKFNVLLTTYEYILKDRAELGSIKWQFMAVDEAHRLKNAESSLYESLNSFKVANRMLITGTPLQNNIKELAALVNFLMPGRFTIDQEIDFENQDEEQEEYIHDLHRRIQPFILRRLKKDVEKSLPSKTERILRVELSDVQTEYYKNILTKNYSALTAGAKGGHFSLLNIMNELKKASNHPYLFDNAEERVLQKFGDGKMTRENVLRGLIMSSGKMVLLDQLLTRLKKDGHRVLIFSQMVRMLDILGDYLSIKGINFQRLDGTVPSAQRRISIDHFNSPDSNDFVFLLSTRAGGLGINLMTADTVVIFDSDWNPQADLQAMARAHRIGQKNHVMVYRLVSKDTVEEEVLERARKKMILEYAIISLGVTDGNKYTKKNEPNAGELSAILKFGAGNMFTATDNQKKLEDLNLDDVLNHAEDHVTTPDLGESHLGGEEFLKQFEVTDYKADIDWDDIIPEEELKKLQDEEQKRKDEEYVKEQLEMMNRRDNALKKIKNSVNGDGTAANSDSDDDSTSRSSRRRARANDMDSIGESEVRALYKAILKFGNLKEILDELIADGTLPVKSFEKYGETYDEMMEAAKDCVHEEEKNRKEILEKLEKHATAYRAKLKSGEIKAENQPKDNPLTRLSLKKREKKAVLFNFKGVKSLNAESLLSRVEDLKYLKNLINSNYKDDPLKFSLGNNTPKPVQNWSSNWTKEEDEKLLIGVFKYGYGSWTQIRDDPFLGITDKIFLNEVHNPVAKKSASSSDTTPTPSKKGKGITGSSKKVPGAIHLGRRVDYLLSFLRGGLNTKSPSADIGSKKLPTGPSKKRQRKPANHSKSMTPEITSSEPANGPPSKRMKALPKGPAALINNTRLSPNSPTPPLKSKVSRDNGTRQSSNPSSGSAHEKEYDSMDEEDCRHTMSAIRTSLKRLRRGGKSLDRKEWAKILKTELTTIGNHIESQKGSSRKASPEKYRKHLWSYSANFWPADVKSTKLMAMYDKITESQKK
Sequence of Sialic acid-binding Ig-like lectin 9 (Homo sapiens) (Q9Y336 whole entry): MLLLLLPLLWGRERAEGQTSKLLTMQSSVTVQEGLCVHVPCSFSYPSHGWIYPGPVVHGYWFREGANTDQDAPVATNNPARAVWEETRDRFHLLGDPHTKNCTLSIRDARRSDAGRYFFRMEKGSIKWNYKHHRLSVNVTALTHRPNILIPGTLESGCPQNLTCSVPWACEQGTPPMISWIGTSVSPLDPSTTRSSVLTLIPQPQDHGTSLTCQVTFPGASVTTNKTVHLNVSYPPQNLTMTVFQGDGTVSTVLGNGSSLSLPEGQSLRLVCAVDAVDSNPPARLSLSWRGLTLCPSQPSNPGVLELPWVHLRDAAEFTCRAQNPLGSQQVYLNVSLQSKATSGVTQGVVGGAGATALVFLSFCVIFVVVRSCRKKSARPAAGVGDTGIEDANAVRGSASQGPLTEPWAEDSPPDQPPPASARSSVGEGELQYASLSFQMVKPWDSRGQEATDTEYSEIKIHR
Sequence of Protein translocase subunit SecA (Escherichia coli (strain K12)) (P10408 whole entry): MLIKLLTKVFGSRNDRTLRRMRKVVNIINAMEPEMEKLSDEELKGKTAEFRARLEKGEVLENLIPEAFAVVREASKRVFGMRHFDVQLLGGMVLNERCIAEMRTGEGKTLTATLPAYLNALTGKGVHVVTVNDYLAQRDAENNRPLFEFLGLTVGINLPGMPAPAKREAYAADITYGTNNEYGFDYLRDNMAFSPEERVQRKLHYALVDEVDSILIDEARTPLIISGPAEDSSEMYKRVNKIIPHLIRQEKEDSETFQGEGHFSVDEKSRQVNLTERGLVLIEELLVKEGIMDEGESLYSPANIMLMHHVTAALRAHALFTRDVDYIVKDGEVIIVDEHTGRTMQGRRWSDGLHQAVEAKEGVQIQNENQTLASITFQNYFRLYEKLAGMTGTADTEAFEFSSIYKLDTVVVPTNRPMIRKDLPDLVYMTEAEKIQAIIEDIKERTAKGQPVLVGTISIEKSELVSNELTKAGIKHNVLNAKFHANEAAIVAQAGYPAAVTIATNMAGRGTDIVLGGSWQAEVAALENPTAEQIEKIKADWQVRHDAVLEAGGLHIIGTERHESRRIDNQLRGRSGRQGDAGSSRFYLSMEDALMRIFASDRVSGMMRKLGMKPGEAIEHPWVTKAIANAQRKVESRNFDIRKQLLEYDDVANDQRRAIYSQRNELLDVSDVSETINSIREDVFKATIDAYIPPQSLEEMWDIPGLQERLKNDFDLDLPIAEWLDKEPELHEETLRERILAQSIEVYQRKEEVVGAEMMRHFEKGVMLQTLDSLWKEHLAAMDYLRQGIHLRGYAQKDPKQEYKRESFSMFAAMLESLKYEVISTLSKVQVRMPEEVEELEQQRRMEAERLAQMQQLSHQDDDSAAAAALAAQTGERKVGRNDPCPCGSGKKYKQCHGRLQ

Regarding `CCc1c(C)sc(NC(=O)CN2CCN(CC)CC2)c1C(=O)OC`, the Percent Effect was -1.97% in test [1]; -12.5% in test [2]; -2.07% in [3]; 3.39% in test [4]; 2.62% with Trypanosoma cruzi; 0% in test [5]. Moreover, the Percent Effect in test [6] was -2.46%; in the test filed under Homo sapiens, -12.9%; in test [7], 0%; in [8] it was -2.56%; in test [9] it was 2.67%.
For `CNC(=O)c1cc2c(nc1NC(C)C)CCN(C(=O)NC(C)C)CC2`, the Percent Effect in test [1] is -2.44%; in test [2], 0%; in test [3], -4.24%; in test [4], -6.22%; in the test on Trypanosoma cruzi, -2.64%; in test [5], -0.744%. In addition, the Percent Effect in test [6] is -2.83%; in the test listed under Homo sapiens, -8.82%; in test [7], 6.45%; in test [8] it was 6.17%; in [9] it was -0.531%.
In the case of `CCn1cnnc1C1CCN(C(=O)c2ccc(C(=O)OC)s2)CC1`, the Percent Effect in test [1] was -6.84%; in test [2] it was 10.4%; in test [3], 4.62%; in test [4], 9.21%; in the test with Trypanosoma cruzi, -4.87%; in test [5], -0.356%. Moreover, the Percent Effect is 7.43% in [6]; -6.83% in the test filed under Homo sapiens; 4.85% in test [7]; 12.2% in test [8]; -5.74% in test [9].
Turning to `CC1(NC(=O)Cc2csc(C(C)(C)C)n2)CCS(=O)(=O)C1` (stereo not drawn), the Percent Effect in [1] is -7.31%; in [2], 19.2%; in [3], -17.7%; in test [4] it was 20.2%; in the test on Trypanosoma cruzi it was 9.01%; in test [5], 7.27%. Also, the Percent Effect was 13.7% in test [6]; 17.5% in the test listed under Homo sapiens; 4.3% in test [7]; 17.5% in [8]; -4.8% in test [9].
With `COc1ccnc(N2CCN(C(=O)c3csc(C(C)C)n3)CC2)n1`, the Percent Effect in [1] is -7.52%; in [2], 10.8%; in test [3], -3.77%; in test [4], 29.4%; with Trypanosoma cruzi, 9.68%; in [5], 5.21%. In addition, the Percent Effect in test [6] was 7.3%; in the test filed under Homo sapiens, 13%; in [7] it was 4.3%; in test [8], 11.1%; in [9] it was -11.3%.
Consider `O=C(c1ccsc1)N1CCOC2(CCN(Cc3cccnc3)CC2)C1`, for which the Percent Effect in test [1] was -1.61%; in test [2], -2.67%; in test [3], 3.67%; in test [4] it was 7.65%; with Trypanosoma cruzi, 0.579%; in [5], -3.4%. Further, the Percent Effect in test [6] is 8.38%; in the test filed under Homo sapiens it was -17%; in [7] it was 3.12%; in test [8], 5%; in test [9], -6.25%.
Consider `O=C(O)C(c1ccc2c(c1)OCCO2)N1CCCCCC1` (stereo not drawn), for which the Percent Effect in test [1] was -4.06%; in [2], 5.33%; in test [3], 0.637%; in test [4], 5.42%; with Trypanosoma cruzi it was -0.682%; in test [5], 4.69%. For the same compound, the Percent Effect in test [6] is 17.1%; in the test filed under Homo sapiens, -7.93%; in test [7], 9.29%; in test [8] it was 13.6%; in [9] it was -1.28%.
Consider `c1ccc(CN2CCCC(c3nccnc3-n3ccnc3)C2)cc1` (stereo not drawn), for which the Percent Effect is -1.15% in [1]; 10.7% in test [2]; 4.45% in test [3]; -1.75% in test [4]; 0.591% with Trypanosoma cruzi; -0.233% in [5]. Moreover, the Percent Effect in test [6] is 14.5%; in the test filed under Homo sapiens it was 7.14%; in [7], 5.32%; in test [8], 6.41%; in test [9], -0.742%.
